Results as given in PubChem BioAssay AID1159580 (chemical genetic matrix, 2015).
Hit rate of the full screen: of about 5,500 compounds, about 2,000 (36%) were called active. Not shown: some 18% with an inconclusive outcome. No stated cut-off is given here; in the data, active means normalized growth mostly below about 0.91 (no sharp cut-off); inconclusive means no clear call, values can overlap the other calls; inactive means mostly above about 0.92. The list shows a part of the results.

Test: chemical genetic growth profiling, strain panel (AID 1159580);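 further: tested at 20 µM; growth read once vehicle control cultures reached saturation at 30 °C; 1 = growth at the plate median or of vehicle wells; lower values mean less growth of the strain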
Details: growth OD
[1] = S. cerevisiae deletion strains, locus YDL101C, strain DUN1, active compounds read low
[2] = S. cerevisiae deletion strains, locus YHR030C, strain SLT2, active compounds read low

Measured: normalized growth

CC(=O)c1sc(SCc2ccc(Cl)cc2)c2c1CC(C)(C)CC2=O
inactive: S. cerevisiae deletion strains, locus YAL013W, strain DEP1, active compounds read low 0.97 | S. cerevisiae deletion strains, locus YBR229C, strain ROT2, active compounds read low 1.06 | [1] 1.01 | S. cerevisiae deletion strains, locus YDL134C, strain PPH21, active compounds read low 0.976 | S. cerevisiae deletion strains, locus YDR150W, strain NUM1, active compounds read low 0.954 | S. cerevisiae deletion strains, locus YEL061C, strain CIN8, active compounds read low 1.07 | S. cerevisiae deletion strains, locus YGR078C, strain PAC10, active compounds read low 1 | [2] 0.793 | S. cerevisiae deletion strains, locus YHR087W, strain rtc3, active compounds read low 1 | S. cerevisiae deletion strains, locus YJR043C, strain POL32, active compounds read low 0.987 | S. cerevisiae deletion strains, locus YJR075W, strain HOC1, active compounds read low 1.05 | S. cerevisiae deletion strains, locus YKL190W, strain CNB1, active compounds read low 0.966 | S. cerevisiae deletion strains, locus YLR039C, strain RIC1, active compounds read low 0.938 | S. cerevisiae deletion strains, locus YLR058C, strain SHM2 (second series), active compounds read low 1.01 | S. cerevisiae deletion strains, locus YLR085C, strain ARP6, active compounds read low 1.02 | S. cerevisiae deletion strains, locus YLR262C, strain YPT6, active compounds read low 0.941 | S. cerevisiae deletion strains, locus YML094W, strain GIM5, active compounds read low 1.01 | S. cerevisiae deletion strains, locus YMR219W, strain ESC1, active compounds read low 1.03 | S. cerevisiae deletion strains, locus YMR263W, strain SAP30, active compounds read low 0.936 | S. cerevisiae deletion strains, locus YMR307W, strain GAS1, active compounds read low 1.03 | S. cerevisiae deletion strains, locus YNL128W, strain TEP1, active compounds read low 0.981 | S. cerevisiae deletion strains, locus YNL153C, strain GIM3, active compounds read low 0.971 | S. cerevisiae deletion strains, locus YNL298W, strain CLA4 (second series), active compounds read low 0.952 | S. cerevisiae deletion strains, locus YNL322C, strain KRE1, active compounds read low 0.993 | S. cerevisiae deletion strains, locus YNR030W, strain Alg12, active compounds read low 0.941 | S. cerevisiae deletion strains, locus YPL055C, strain LGE1, active compounds read low 1.12 | S. cerevisiae deletion strains, locus YPL241C, strain CIN2, active compounds read low 0.907 | S. cerevisiae deletion strains, locus YPR135W, strain CTF4, active compounds read low 0.819 | S. cerevisiae strains, strain wild type, active compounds read low 0.955

Cc1ccc(S(=O)(=O)CCSC2=CC(=O)CC(C)(C)S2)cc1
inactive: S. cerevisiae deletion strains, locus YAR019C, strain CDC15, active compounds read low 1.01 | S. cerevisiae deletion strains, locus YBL105C, strain PKC1, active compounds read low 0.987 | S. cerevisiae deletion strains, locus YBR135W, strain CKS1, active compounds read low 1 | S. cerevisiae deletion strains, locus YBR136W, strain MEC1, active compounds read low 1 | S. cerevisiae deletion strains, locus YBR160W, strain CDC28, active compounds read low 0.998 | S. cerevisiae deletion strains, locus YDL017W, strain CDC7, active compounds read low 0.998 | S. cerevisiae deletion strains, locus YDL028C, strain MPS1, active compounds read low 1 | [1] 1 | S. cerevisiae deletion strains, locus YDL108W, strain KIN28, active compounds read low 1 | S. cerevisiae deletion strains, locus YDL132W, strain cdc53, active compounds read low 1 | S. cerevisiae deletion strains, locus YDL214C, strain PRR2, active compounds read low 0.98 | S. cerevisiae deletion strains, locus YDR052C, strain DBF4, active compounds read low 1 | S. cerevisiae deletion strains, locus YDR054C, strain cdc34, active compounds read low 0.998 | S. cerevisiae deletion strains, locus YDR226W, strain ADK1, active compounds read low 0.994 | S. cerevisiae deletion strains, locus YDR477W, strain SNF1, active compounds read low 0.974 | S. cerevisiae deletion strains, locus YER123W, strain YCK3, active compounds read low 0.924 | S. cerevisiae deletion strains, locus YER133W, strain GLC7, active compounds read low 0.895 | S. cerevisiae deletion strains, locus YFL009W, strain cdc4, active compounds read low 0.997 | S. cerevisiae deletion strains, locus YFL029C, strain CAK1, active compounds read low 1.01 | S. cerevisiae deletion strains, locus YFR003C, strain YPI1, active compounds read low 0.997 | S. cerevisiae deletion strains, locus YFR019W, strain FAB1, active compounds read low 0.905 | S. cerevisiae deletion strains, locus YFR028C, strain CDC14, active compounds read low 0.998 | S. cerevisiae deletion strains, locus YGR040W, strain KSS1, active compounds read low 0.948 | S. cerevisiae deletion strains, locus YGR052W, strain FMP48, active compounds read low 0.987 | S. cerevisiae deletion strains, locus YGR092W, strain DBF2, active compounds read low 1 | [2] 0.987 | S. cerevisiae deletion strains, locus YHR079C, strain IRE1, active compounds read low 1.06 | S. cerevisiae deletion strains, locus YHR082C, strain KSP1, active compounds read low 1.08 | S. cerevisiae deletion strains, locus YHR205W, strain SCH9, active compounds read low 0.988 | S. cerevisiae deletion strains, locus YIL147C, strain SLN1, active compounds read low 0.997 | S. cerevisiae deletion strains, locus YJL095W, strain BCK1, active compounds read low 0.948 | S. cerevisiae deletion strains, locus YJL128C, strain PBS2, active compounds read low 1.02 | S. cerevisiae deletion strains, locus YJL157C, strain FAR1, active compounds read low 0.973 | S. cerevisiae deletion strains, locus YJR016C, strain ILV3, active compounds read low 0.999 | S. cerevisiae deletion strains, locus YJR066W, strain TOR1 (second series), active compounds read low 0.892 | S. cerevisiae deletion strains, locus YJR066W, strain TOR1, active compounds read low 1.04 | S. cerevisiae deletion strains, locus YKL048C, strain ELM1, active compounds read low 0.985 | S. cerevisiae deletion strains, locus YKL067W, strain YNK1, active compounds read low 0.987 | S. cerevisiae deletion strains, locus YKL101W, strain HSL1, active compounds read low 0.995 | S. cerevisiae deletion strains, locus YKL193C, strain SDS22, active compounds read low 1 | S. cerevisiae deletion strains, locus YKL203C, strain TOR2, active compounds read low 0.978 | S. cerevisiae deletion strains, locus YLR113W, strain HOG1, active compounds read low 1.05 | S. cerevisiae deletion strains, locus YLR133W, strain CKI1, active compounds read low 0.963 | S. cerevisiae deletion strains, locus YLR403W, strain SFP1, active compounds read low 0.95 | S. cerevisiae deletion strains, locus YML070W, strain DAK1, active compounds read low 0.965 | S. cerevisiae deletion strains, locus YMR001C, strain CDC5, active compounds read low 0.999 | S. cerevisiae deletion strains, locus YMR205C, strain PFK2 (second series), active compounds read low 0.974 | S. cerevisiae deletion strains, locus YMR277W, strain FCP1, active compounds read low 1 | S. cerevisiae deletion strains, locus YNL006W, strain LST8, active compounds read low 0.996 | S. cerevisiae deletion strains, locus YNL020C, strain ARK1, active compounds read low 0.979 | S. cerevisiae deletion strains, locus YNL161W, strain CBK1, active compounds read low 1 | S. cerevisiae deletion strains, locus YNL183C, strain NPR1, active compounds read low 1.02 | S. cerevisiae deletion strains, locus YNL207W, strain RIO2, active compounds read low 1 | S. cerevisiae deletion strains, locus YNL222W, strain SSU72, active compounds read low 1 | S. cerevisiae deletion strains, locus YNL307C, strain MCK1 (second series), active compounds read low 0.977 | S. cerevisiae deletion strains, locus YOL078W, strain AVO1, active compounds read low 0.997 | S. cerevisiae deletion strains, locus YOL136C, strain PFK27, active compounds read low 0.929 | S. cerevisiae deletion strains, locus YOR061W, strain CKA2, active compounds read low 0.969 | S. cerevisiae deletion strains, locus YOR119C, strain RIO1, active compounds read low 0.996 | S. cerevisiae deletion strains, locus YOR231W, strain MKK1, active compounds read low 0.968 | S. cerevisiae deletion strains, locus YOR329C, strain SCD5, active compounds read low 1 | S. cerevisiae deletion strains, locus YPL031C, strain PHO85, active compounds read low 0.961 | S. cerevisiae deletion strains, locus YPL153C, strain RAD53, active compounds read low 0.959 | S. cerevisiae deletion strains, locus YPL204W, strain HRR25, active compounds read low 0.912 | S. cerevisiae deletion strains, locus YPL209C, strain IPL1, active compounds read low 0.998 | S. cerevisiae deletion strains, locus YPL256C, strain CLN2, active compounds read low 1.09 | S. cerevisiae deletion strains, locus YPR025C, strain CCL1, active compounds read low 1 | S. cerevisiae deletion strains, locus YPR106W, strain ISR1, active compounds read low 1.01 | S. cerevisiae deletion strains, locus YPR111W, strain DBF20, active compounds read low 0.999 | S. cerevisiae deletion strains, strain NNK1, active compounds read low 1.03 | S. cerevisiae deletion strains, strain TSCII, active compounds read low 1
